Test results taken from PubChem BioAssay AID1224903 (Bradner/Qi Labs at DFCI, 2016).
About 720 (1.1%) of roughly 66,000 compounds were called active. No stated cut-off is given here; in the data, active means normalised signal below about 0.5; inactive means the rest, inconclusive results apart. The list comes from a sample in which actives are over-represented; it also holds similar structures and randomly drawn compounds.

target: Chromobox protein homolog 7 (Homo sapiens) (UniProt O95931); assay: blockers of CBX7 binding to H3K27me3 peptide – biochemical, AlphaScreen, primary screen (AID 1224903); details: AlphaScreen His6-CBX7 / biotin-H3K27me3 peptide binding, stronger effect = lower value; z-score: measured here: z-score of CBX7 signal
Sequence (O95931 whole entry, looked up): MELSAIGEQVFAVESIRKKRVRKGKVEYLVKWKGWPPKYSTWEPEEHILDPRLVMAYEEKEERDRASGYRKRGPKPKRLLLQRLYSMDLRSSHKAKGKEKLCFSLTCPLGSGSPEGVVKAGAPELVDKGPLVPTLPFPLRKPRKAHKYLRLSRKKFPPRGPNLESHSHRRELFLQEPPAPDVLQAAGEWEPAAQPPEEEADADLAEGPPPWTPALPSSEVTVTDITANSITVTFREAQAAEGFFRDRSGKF

Row | Compound | normalised signal (fraction of DMSO) | z-score
1 | Cc1ccc(-c2nc(C#N)c(NCCCn3ccnc3)o2)cc1 | 0.442 (active) | -0.658
2 | Cc1ccc(CNc2oc(-c3ccc(F)cc3)nc2C#N)cc1 | 0.934 (inactive) | -2.3
3 | COc1ccc(-c2[nH]c(-c3ccc(C)cc3)nc2SCC(=O)Nc2ccc(F)cc2)cc1OC | 0.756 (inactive) | -11.6
4 | COCCCNC(=O)c1c[nH]c2ccc(S(=O)(=O)N(C)c3cccc(C)c3)cc2c1=O | 1.02 (inactive) | 0.264
5 | COc1ccccc1N1CCN(C(c2cccs2)C(C)NC(=O)c2ccc3c(c2)OCO3)CC1 (centres undefined) | 0.905 (inactive) | -2.32
6 | CCc1ccc(C(=O)CC2(O)C(=O)N(CCc3ccccc3)c3ccc(Br)cc32)cc1 (centres undefined) | 0.626 (inactive) | -10.8
7 | O=C(Nc1ccccc1Cl)C1CCN(C(=O)c2cnn(-c3ccccc3)c2-n2cccc2)CC1 | 1.04 (inactive) | 1.69
8 | Cc1ccc(-c2nc(Nc3cccc(C(F)(F)F)c3)c3ccccc3n2)cc1 | 1.08 (inactive) | 1.39
9 | COc1ccc(-c2noc(N(C)CC(=O)N3CCN(C)CC3)n2)cc1 | 1.02 (inactive) | 0.593
10 | O=C(NCCCc1nc2ccccc2n1Cc1ccccc1F)c1ccc(F)cc1 | 0.957 (inactive) | -1.01
11 | Cc1ccc(NC(=O)CCc2nnc3ccc(NCc4ccccc4Cl)nn23)cc1 | 0.916 (inactive) | -2.3
12 | COc1ccc(CCNC(=O)CSc2nc3ccccc3nc2Cc2ccc(F)cc2)cc1OC | 0.48 (active) | -8.99
13 | Cc1cc(N2CCCCC2)nc2ccc(NC(=O)CCC(=O)N3CCN(c4ccc(F)cc4)CC3)cc12 | 1.05 (inactive) | 0.868
14 | COc1ccc(CCNC(=O)c2cccc3c2C(=O)N(Cc2cccnc2)C3)cc1OC | 1.02 (inactive) | 0.0167
15 | CCN1CCN(c2ccc(Nc3nc(-c4ccccc4)c4cc(Cl)ccc4n3)cc2)CC1 | 0.231 (active) | -24.9
16 | CC(C)n1cnc2cc(NCc3ccccc3Cl)ccc21 | 0.463 (active) | -15.4
17 | Cn1c(C(=O)NCCCSC2CCCCC2)cc2sc(Cl)cc21 | 1.03 (inactive) | 0.498
18 | Cc1cccc(N2CCN(C(=O)C3CCC(Cn4c(=O)[nH]c5ccsc5c4=O)CC3)CC2C)c1 (centres undefined) | 1.11 (inactive) | 0.523
19 | CC1CCCCC1NS(=O)(=O)c1ccc2c(c1)CCN2C(=O)C1CCC1 (centres undefined) | 0.937 (inactive) | -2.14
20 | Cc1cccc(C)c1Nc1c(-c2ccccn2)nc2sccn12 | 0.5 (active) | -5.94
21 | O=C1c2ccccc2-c2onc3c(N4CCCC4)ccc1c23 | 0.367 (active) | -9.89
22 | Fc1ccc(-c2cc(C(F)(F)F)nc(NCc3ccc(Cl)cc3)n2)cc1 | 1.25 (inactive) | 2.79

Row | Compound | normalised signal (fraction of DMSO) | z-score
23 | Cc1cc(C)cc(OC(C)C(=O)N(Cc2ccc(Cl)cc2)C2CCS(=O)(=O)C2)c1 (centres undefined) | 0.978 (inactive) | -0.282
24 | Cc1ccc(NC(=O)C2CCCN(S(=O)(=O)c3cccc4cccnc34)C2)cc1F (centres undefined) | 1.02 (inactive) | 0.516
25 | COc1cccc(-n2ccnc2SCC(=O)Nc2ccc(Br)cc2)c1 | 0.458 (active) | -0.719
26 | CN(Cc1ccccc1)S(=O)(=O)c1ccc(C(=O)Nc2nnc(-c3ccccc3Cl)o2)cc1 | 0.095 (active) | -15.2
27 | CCn1cnc2cc(NCc3ccccn3)ccc21 | 0.316 (active) | -5.49
28 | c1ccc(SCCc2ccc3cc(-c4ccccc4)cn3c2)cc1 | 0.986 (inactive) | -0.335
29 | Cc1ccc(-c2nc3ncccc3o2)cc1NC(=O)c1ccc(Br)cc1 | 0.923 (inactive) | -0.643
30 | COc1cccc(C(=O)Nc2ccc3oc(-c4ccccc4)nc3c2)c1 | 1.16 (inactive) | 2.43
31 | O=C(c1ccc(Cl)nc1)N1CCNc2ccccc2C1 | 0.975 (inactive) | -0.305
32 | O=C(CCCN1C(=O)CSc2ncccc21)NC1CCN(Cc2ccccc2)CC1 | 1.02 (inactive) | 0.27
33 | CCc1ccc(-n2cnc3cc(C(=O)NC4CCCC4)ccc32)cc1 | 0.805 (inactive) | -3.38
34 | CCCCCCNC(=O)c1c[nH]c2ccc(S(=O)(=O)N(CC)c3cccc(C)c3)cc2c1=O | 1.08 (inactive) | 1.26
35 | Cc1nc2cc(C(=O)NCc3ccc(F)cc3)ccc2n1-c1cccc(F)c1 | 0.995 (inactive) | -0.21
36 | CCOC(=O)c1sc(NC(=O)c2ccc(OCC)cc2)nc1-c1ccccc1 | 0.993 (inactive) | -0.166
37 | CC1CCN(c2c(NCc3ccc(C(=O)NCc4ccccc4)cc3)c(=O)c2=O)CC1 | 0.993 (inactive) | -0.292
38 | COc1cc(OC)cc(C(=O)Nc2ccc(-c3nc4ccccc4o3)c(O)c2)c1 | 0.956 (inactive) | -0.356
39 | COc1cccc(C2=NOC(C(=O)NCCc3ccccc3)C2)c1 (centres undefined) | 1.14 (inactive) | 1.85
40 | Cc1ccc(Nc2c(-c3ccc(Cl)cc3)nc3sccn23)c(C)c1 | 0.736 (inactive) | -5.27
41 | O=C(NCc1ccccc1)C1C2C=CC3(CN(Cc4ccccc4Cl)C(=O)C13)O2 (centres undefined) | 0.955 (inactive) | -2.13
42 | Cc1nc2sccn2c1-c1csc(Nc2ccc(S(N)(=O)=O)cc2)n1 | 1.07 (inactive) | 0.0851
43 | COc1ccc(CNC(=O)C2CCN(S(=O)(=O)c3c(C)noc3C)CC2)cc1 | 1.02 (inactive) | 0.788
44 | Cc1cc(Br)ccc1NC(=O)CNC(=O)Cn1c(C)cc2ccccc2c1=O | 1.18 (inactive) | 1.84

Row | Compound | normalised signal (fraction of DMSO) | z-score
45 | CCN(CCNC(=O)Cn1nc(-c2ccc(Cl)cc2)ccc1=O)c1ccccc1 | 0.859 (inactive) | -7.3
46 | CN(CC(=O)NCCc1ccccc1)S(=O)(=O)c1cnc[nH]1 | 1.26 (inactive) | 2.17
47 | CC(=O)N1CCC(N(C(=O)Nc2ccc(Cl)cc2)C2CCCCCC2)CC1 | 1.02 (inactive) | 0.287
48 | CCOC(=O)CNC(=O)c1cc2c(n(-c3ccc(C)cc3)c1=O)CCCC2=O | 1.19 (inactive) | 0.796
49 | CCC(CO)NCC(O)COCc1ccc(Cl)cc1 (centres undefined) | 1.05 (inactive) | 0.823
50 | CCC(C)NC(=O)c1sc2ncn(CC(=O)Nc3ccccc3OC)c(=O)c2c1C (centres undefined) | 1.07 (inactive) | 0.734
51 | Cc1ccc(-c2nnc(Nc3ccc(OCC(N)=O)cc3)c3ccccc23)cc1S(=O)(=O)NC(C)C | 0.723 (inactive) | -5.21
52 | CCCCNC(=O)c1cc(Nc2ccc(CC)cc2)nc2ccccc12 | 0.991 (inactive) | -0.251
53 | COc1ccc(-c2nnc(NC(=O)c3ccc(S(=O)(=O)N4CCC(C)CC4)cc3)o2)cc1 | 0.796 (inactive) | -4.6
54 | COc1ccc(-c2cc(C(=O)NCCCn3ccnc3)no2)cc1 | 0.983 (inactive) | -0.364
55 | CCOc1ccc(-n2ccnc2SCC(=O)Nc2ccc(C)cc2C)cc1 | 0.963 (inactive) | -0.292
56 | Cc1cc(=O)n2nc(N3CCCC(C(=O)N4CCCCC4)C3)sc2n1 (centres undefined) | 1.09 (inactive) | 0.832
57 | CCOc1ccc(-c2nnc(Nc3ccc(C(N)=O)cc3)c3ccccc23)cc1 | 0.436 (active) | -2.64
58 | Cc1cc(N2CCCCC2)nc2ccc(NC(=O)c3cnccn3)cc12 | 0.882 (inactive) | -2.15
59 | Cc1ccc(NC(=O)Cn2cnc3sc(C(=O)Nc4ccc(F)cc4)c(C)c3c2=O)cc1Cl | 1.09 (inactive) | 2.71
60 | Cc1ccc2oc(-c3cc(NC(=O)c4cccc(F)c4)ccc3Cl)nc2c1 | 0.889 (inactive) | -0.255
61 | COc1cc(Cl)c(C)cc1NC(=O)c1n[nH]c(=O)c2ccccc12 | 1.01 (inactive) | 0.38
62 | O=C(Nc1ccc(C(F)(F)F)cc1)c1n[nH]c(=O)c2ccccc12 | 1.17 (inactive) | 1.04
63 | Cc1ccc(NC(=O)c2cc(C)nn2-c2ccccc2)c(C)c1 | 1.04 (inactive) | 1.18
64 | O=C(NC1CC1)c1ccc2c(c1)NC(=O)c1ccccc1N2 | 0.861 (inactive) | -2.13
65 | COc1ccc(CCNC(=O)CSc2nc3ccccc3[nH]2)cc1OC | 1.07 (inactive) | 0.758
66 | Cc1c(CNC2CCCCC2C)c(C(=O)O)c(C)n1Cc1ccccc1 (centres undefined) | 1.01 (inactive) | 0.18

Row | Compound | normalised signal (fraction of DMSO) | z-score
67 | CCCNC(=O)c1nn2c(C(F)(F)F)cc(-c3ccco3)nc2c1Br | 1.09 (inactive) | 2.47
68 | COc1ccc2c(c1OC)C(=O)N(c1ncn[nH]1)C2 | 0.25 (active) | -16
69 | CCCCn1c(C2CC(=O)N(c3ccc(CC)cc3)C2)nc2ccccc21 (centres undefined) | 0.96 (inactive) | -0.9
70 | CC1CCCCN1CCCNC(=O)C1CCC(=O)N1C1CCCC1 (centres undefined) | 1.05 (inactive) | 1.64
71 | CCc1c(-c2ccccc2)nc2ccccc2c1C(=O)NCC1COc2ccccc2O1 (centres undefined) | 0.762 (inactive) | -0.941
72 | O=C(NCc1ccccc1)C1CCN(c2nc3ccccc3o2)CC1 | 1.02 (inactive) | 0.778
73 | Cc1ccc2c(c1)C(c1ccc(F)cc1)N(C(=O)c1ccc(S(=O)(=O)N3CCCC3)cc1)CC(=O)N2 (centres undefined) | 0.859 (inactive) | -1.94
74 | COc1ccc(CNc2nc(-c3ccccc3)cc(C(F)(F)F)n2)cc1 | 1.28 (inactive) | 3.06
75 | Cc1ccc(Nc2nc(-c3ccccc3)c3cc(Cl)ccc3n2)cc1 | 1.7 (inactive) | 11.8
76 | CC1CCN(c2nc3ccc(C(=O)NCCCN4C(C)CCCC4C)cc3s2)CC1 (centres undefined) | 1.41 (inactive) | 3.88
77 | CC(=O)Nc1ccc(S(=O)(=O)NCc2ccc(C(=O)NCCc3ccc(C)cc3)cc2)cc1 | 1.42 (inactive) | 1.84
78 | CN(C)S(=O)(=O)c1ccc(C(=O)Nc2nnc(C3CC3)o2)cc1 | 0.379 (active) | -14
79 | Cc1ccc(OCC(=O)Nc2ccc(S(=O)(=O)Nc3nccs3)cc2)c(Br)c1 | 1 (inactive) | 0.0983
80 | CCCCN(CC)CCCNC(=O)C1CCN(C(=O)c2cc3sccc3n2C)CC1 | 0.959 (inactive) | -0.744
81 | O=C(c1ccc(NC2=NC3CS(=O)(=O)CC3S2)cc1)N1CCN(C2CCCCC2)CC1 (centres undefined) | 1.05 (inactive) | 1.03
82 | CCOC(=O)c1cnc2c(C)cc(C)cc2c1Nc1cccc(OC)c1 | 1.03 (inactive) | 0.43
83 | CCCN1CCN(CCCNC(=O)CN2C(=O)COc3ccccc32)CC1 | 1.01 (inactive) | 0.274
84 | COc1ccc(OC)c(NC(=O)CCc2c(C)nc3c(c(C)nn3-c3ccc(C)cc3)c2C)c1 | 0.992 (inactive) | -0.0612
85 | Cc1cc(C)cc(NS(=O)(=O)c2cnc[nH]2)c1 | 1.01 (inactive) | 0.0588
86 | Cc1ccc(-c2nc(Nc3ccccc3)sc2C)cc1 | 0.99 (inactive) | -0.257
87 | CCN(CCCNC(=O)C(C)N1C(=O)COc2ccc(C)cc21)c1ccccc1 (centres undefined) | 0.631 (inactive) | -6.67
